PubChem BioAssay
Activity calls are given as the source filed them. How the calls were made is not given here.

Experiment: inhibitors of Cryptococcus chitosan production, flow cytometry, Cibacron Brilliant Red staining (AID 1347148);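 further: compound exposure lasted three days at 37 degrees C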
Conditions: Cryptococcus neoformans chitosan, hits give low values; at 10 µM unless noted

Fold fluorescence, inactive:
Nc1ncnc2c1c(I)cn2C1OC(CO)C(O)C1O (stereo not given) 3.83 [at 127.5 µM]
OC[C@@H]1NC[C@@H](O)[C@H](O)[C@H]1O 7.48 [at 306.4 µM]
COc1ccc(CCCO[C@@H](Cn2ccnc2)c2ccc(OC)cc2)cc1 7.02 [at 136.4 µM]
CCCCC[C@@H](O)/C=C/[C@H]1[C@@H](C/C=C\CCCC(=O)O)[C@H](O)C[C@@H]1O 4.83
C[C@H]1CNCCN1S(=O)(=O)c1cccc2cnccc12 3.94 [at 171.6 µM]
COC(=O)[C@H]1[C@@H]2C[C@@H]3c4[nH]c5ccccc5c4CCN3C[C@H]2CC[C@H]1O 3.91 [at 141.1 µM]
C=C(C)[C@H]1CC[C@@]2(C(=O)O)CC[C@@]3(C)[C@@H](CC[C@H]4[C@]5(C)CC[C@@H](O)C(C)(C)[C@H]5CC[C@@]43C)[C@H]12 3.34 [at 109.5 µM]
CCOC(=O)C1=C(C)NC(=S)N[C@H]1c1cccc(O)c1 3.63 [at 171 µM]
CC[C@H]1/C=C(\C)C[C@@H](C)C[C@@H](OC)[C@@H]2O[C@](O)(C(=O)C(=O)N3CCCC[C@@H]3C(=O)O[C@@H](/C(C)=C/[C@H]3CC[C@H](O)[C@@H](OC)C3)[C@@H](C)[C@H](O)CC1=O)[C@@H](C)C[C@H]2OC 13.8 [at 63.1 µM]
CC[C@@]1([C@@H]2O[C@@H]([C@H]3O[C@@](O)(CO)[C@H](C)C[C@@H]3C)C[C@@H]2C)CC[C@H]([C@]2(C)CCC3(C[C@H](O)[C@@H](C)[C@@H]([C@@H](C)[C@@H](OC)[C@H](C)C(=O)O)O3)O2)O1 (stereo not given in full) 4.7 [at 72.2 µM]
